Results from PubChem BioAssay (EPA / NIEHS).
Inconclusive results are not listed. Some structures have more than one record in an assay (separate samples or runs), and their calls can disagree. Active and inactive are the calls of the source. How the source made its calls, unless noted: active means hit-call score of the fitted dose curve at least 0.9, where 1 is the maximum; inactive means score below 0.9.

Key:
[1] = read-out: solute carrier (SLCO1B1), SLCO1B1 (gene 10599); assay: LTEA_HepaRG_SLCO1B1: Life Technologies and Expression Analysis (LTEA) Assay for solute carrier (SLCO1B1) using HepaRG (AID 2283530); details: mRNA level, 48 h; actives raise or lower the signal
Summary of the method: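 Gain or loss of SLCO1B1 mRNA is fitted against the 0.5% DMSO vehicle in human HepaRG liver cells treated 48 h at up to 100 uM in half-log steps. Expression comes from qRT-PCR normalized to endogenous controls.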

[2] = read-out: sulfotransferase 2A1 (SULT2A1), SULT2A1 (gene 6822); assay: LTEA_HepaRG_SULT2A1: Life Technologies and Expression Analysis (LTEA) Assay for sulfotransferase 2A1 (SULT2A1) using HepaRG (AID 2283531); details: mRNA level, 48 h; actives raise or lower the signal
Summary of the method: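 Cells were plated and cultured 48 h, switched to serum-free induction medium, then dosed in duplicate for 48 h (8 concentrations, max 100 uM). RNA was isolated and SULT2A1 expression measured by qRT-PCR; gain or loss of signal fitted relative to DMSO.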

[3] = read-out: Transforming Growth Factor (TGFA), TGFA (gene 7039); assay: LTEA_HepaRG_TGFA: Life Technologies and Expression Analysis (LTEA) Assay for Transforming Growth Factor (TGFA) using HepaRG (AID 2283532); details: mRNA level, 48 h; actives raise or lower the signal
Summary of the method: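 HepaRG (human liver line), 48 h exposure, 8 conc. half-log down from 100 uM, 0.5% DMSO vehicle, duplicates; serum-free induction medium. TGFA mRNA by TaqMan qRT-PCR, ACTB/GAPDH/POLR2A normalization; gain/loss fit vs DMSO.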

[4] = read-out: Transforming Growth Factor (TGFB1), TGFB1 (gene 7040); assay: LTEA_HepaRG_TGFB1: Life Technologies and Expression Analysis (LTEA) Assay for Transforming Growth Factor (TGFB1) Transporter using HepaRG (AID 2283533); details: mRNA level, 48 h; actives raise or lower the signal
Summary of the method: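 Expression change of TGFB1 in human HepaRG cells is measured after a 48 h chemical exposure, up to 100 uM in 0.5% DMSO vehicle. Curves are fitted in both directions relative to the DMSO baseline.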

TIMP1, TIMP1 (gene 7076) = assay: LTEA_HepaRG_TIMP1: Life Technologies and Expression Analysis (LTEA) Assay for TIMP1 using HepaRG (AID 2283534); details: mRNA level, 48 h; actives raise or lower the signal;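 further: TaqMan qRT-PCR signal normalized to ACTB GAPDH and POLR2A housekeeping genes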
Summary of the method: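 We dosed human liver HepaRG cultures for 48 hours with up to 100 uM test chemical and measured TIMP1 expression by qRT-PCR. Activity in either direction is fitted relative to the 0.5% DMSO vehicle.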

[5] = read-out: Tumor necrosis factor receptor 1 (TNFRSF1A), TNFRSF1A (gene 7132); assay: LTEA_HepaRG_TNFRSF1A: Life Technologies and Expression Analysis (LTEA) Assay for Tumor necrosis factor receptor 1 (TNFRSF1A) using HepaRG (AID 2283535); details: mRNA level, 48 h; actives raise or lower the signal
Summary of the method: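 Expression of TNFRSF1A in human HepaRG liver cells was measured by qRT-PCR 48 h after chemical dosing (maximum 100 uM). Bidirectional curve fitting used 0.5% DMSO as baseline.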

[6] = read-out: Thyroid Hormone Responsive (THRSP), THRSP (gene 7069); assay: LTEA_HepaRG_THRSP: Life Technologies and Expression Analysis (LTEA) Assay for Thyroid Hormone Responsive (THRSP) using HepaRG (AID 2283536); details: mRNA level, 48 h; actives raise or lower the signal
Summary of the method: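 mRNA induction or loss relative to 0.5% DMSO vehicle was fitted bidirectionally across an eight-point curve whose highest exposure was 100 uM. Human HepaRG liver cells received chemicals in duplicate over 48 h before RNA extraction.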

[7] = read-out: Cellular tumor antigen p53 (Homo sapiens) (UniProt P04637); assay: LTEA_HepaRG_TP53: Life Technologies and Expression Analysis (LTEA) Assay for Tumor Protein P53 (TP53) using HepaRG (AID 2283537); details: mRNA level, 48 h; actives raise or lower the signal
Summary of the method: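 Read-out is TP53 transcript level by microfluidic qRT-PCR, normalised to three housekeeping genes and fitted bidirectionally against DMSO. Human HepaRG cells received compounds for 48 h, highest concentration 100 uM.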

[8] = read-out: UDP glucuronosyltransferase (UGT1A1), UGT1A1 (gene 54658); assay: LTEA_HepaRG_UGT1A1: Life Technologies and Expression Analysis (LTEA) Assay for UDP glucuronosyltransferase (UGT1A1) using HepaRG (AID 2283538); details: mRNA level, 48 h; actives raise or lower the signal
Summary of the method: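 Readout is UGT1A1 transcript level by qRT-PCR, normalized to three housekeeping genes, after 48 h chemical treatment of HepaRG cells. Concentrations ran from 100 uM down in half-log steps with 0.5% DMSO, and gain or loss relative to DMSO was fitted.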

[9] = read-out: UDP glucuronosyltransferase (UGT1A6), UGT1A6 (gene 54578); assay: LTEA_HepaRG_UGT1A6: Life Technologies and Expression Analysis (LTEA) Assay for UDP glucuronosyltransferase (UGT1A6) using HepaRG (AID 2283539); details: mRNA level, 48 h; actives raise or lower the signal
Summary of the method: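 Endpoint is UGT1A6 transcript induction or loss in a human liver cell line, quantified by TaqMan qRT-PCR 48 h after dosing. Concentrations ran from 100 uM downward in half-log steps in 0.5% DMSO; activity was fitted in both directions versus vehicle.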

[10] = read-out: X-box binding protein 1 (XBP1), XBP1 (gene 7494); assay: LTEA_HepaRG_XBP1: Life Technologies and Expression Analysis (LTEA) Assay for X-box binding protein 1 (XBP1) using HepaRG (AID 2283540); details: mRNA level, 48 h; actives raise or lower the signal
Summary of the method: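 Human HepaRG monolayers receive test chemical for 48 h across an eight-point half-log series starting at 100 uM. XBP1 mRNA gain or loss is scored against DMSO by qRT-PCR.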

[11] = LTEA_HepaRG_LDH_cytotoxicity: Cytotoxicity Assessment in the Life Technologies and Expression Analysis (LTEA) Assay (AID 2283563; active means hit-call score of the fitted dose curve at least 0.9, where 1 is the maximum;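 on AC50: LDH activity released into spent culture medium as a marker of cell death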)
Summary of the method: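 Human HepaRG hepatic cells are treated with test chemicals for 48 h at up to 100 uM in 0.5% DMSO. Cytotoxicity is scored from medium LDH against the vehicle control.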

[12] = ATG_XTT_Cytotoxicity: Cytotoxicity Assessment in the Attagene TRANS-FACTORIAL HepG2 Assay (AID 2283584; active means hit-call score of the fitted dose curve at least 0.9, where 1 is the maximum)
Summary of the method: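 Transfect HepG2 with GAL4-UAS reporter units, dose compound, incubate 24 h, then measure viable cell number by XTT. Fit concentration response against DMSO baseline.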

[13] = TOX21_p53_BLA_p2_viability: Viability Assessment in the Tox21 HCT-116 p53 Agonism Beta-lactamase Assay, Phase 2 (AID 2283591; active means hit-call score of the fitted dose curve at least 0.9, where 1 is the maximum;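 further: actives lower the ATP signal meaning cytotoxicity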)
Summary of the method: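 Cytotoxicity readout: CellTiter-Glo ATP luminescence, 30 min at room temperature, after the beta-lactamase read. Cells were HCT116 exposed 16 h at 37C to compounds pin-transferred at 217-fold dilution from DMSO stocks.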

[14] = target: Cellular tumor antigen p53 (Homo sapiens) (UniProt P04637); assay: TOX21_p53_BLA_p2_ratio: Tox21 HCT-116 p53 Agonism Beta-lactamase Assay, Ratio, Phase 2 (AID 2283592; active means hit-call score of the fitted dose curve at least 0.9, where 1 is the maximum)
Summary of the method: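 An inducible beta-lactamase reporter in HCT116 cells signals p53 pathway activation. After 16 h chemical exposure at 37C, cells load CCF4-AM substrate for 2 h at room temperature; activity is the cleaved/uncleaved emission ratio relative to DMSO.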

[15] = TOX21_p53_BLA_p3_viability: Viability Assessment in the Tox21 HCT-116 p53 Agonism Beta-lactamase Assay, Phase 3 (AID 2283593; active means hit-call score of the fitted dose curve at least 0.9, where 1 is the maximum;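 further: cells exposed to compound for 16 h before reading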)
Summary of the method: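 Cellular ATP was quantified by CellTiter-Glo luminescence, read after 30 min at room temperature. Beforehand, HCT116 cells (4000/well) received compound 5 h post-seeding, 217-fold diluted from DMSO, then incubated 16 h at 37C.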

[16] = target: Cellular tumor antigen p53 (Homo sapiens) (UniProt P04637); assay: TOX21_p53_BLA_p3_ratio: Tox21 HCT-116 p53 Agonism Beta-lactamase Assay, Ratio, Phase 3 (AID 2283596; active means hit-call score of the fitted dose curve at least 0.9, where 1 is the maximum)
Summary of the method: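 HCT116 p53-bla cells (4000/well) given compound in DMSO (217-fold dilution) after 5 h, incubated 16 h at 37C. CCF4-AM substrate 2 h at room temperature; 460/530 nm emission ratio, gain fitted against DMSO.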

[17] = TOX21_p53_BLA_p4_viability: Viability Assessment in the Tox21 HCT-116 p53 Agonism Beta-lactamase Assay, Phase 4 (AID 2283597; active means hit-call score of the fitted dose curve at least 0.9, where 1 is the maximum;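 further: hits lower the luminescence signal meaning cytotoxicity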)
Summary of the method: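 Compound exposure of HCT116 cells lasts 16 h at 37C, 5% CO2, with DMSO stocks diluted 217-fold. Cellular ATP is then quantified by CellTiter-Glo luminescence after 30 min at room temperature.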

[18] = target: Cellular tumor antigen p53 (Homo sapiens) (UniProt P04637); assay: TOX21_p53_BLA_p5_ratio: Tox21 HCT-116 p53 Agonism Beta-lactamase Assay, Ratio, Phase 5 (AID 2283599; active means hit-call score of the fitted dose curve at least 0.9, where 1 is the maximum)
Summary of the method: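 Beta-lactamase reporter ratio (blue 460 nm over green 530 nm, 405 nm excitation) after 2 h CCF4-AM loading, in HCT-116 cells exposed 16 h at 37 C to compounds pinned at 217-fold dilution. Increases relative to DMSO baseline scored.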

[19] = TOX21_p53_BLA_p5_viability: Viability Assessment in the Tox21 HCT-116 p53 Agonism Beta-lactamase Assay, Phase 5 (AID 2283600; active means hit-call score of the fitted dose curve at least 0.9, where 1 is the maximum)
Summary of the method: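 Counter-readout for cytotoxicity: ATP-dependent luminescence from CellTiter-Glo, read in the beta-lactamase wells after 30 min at RT, following a 16 h compound exposure at 37C.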

Measured: AC50

Sequence of Cellular tumor antigen p53 (Homo sapiens) (P04637 whole entry, looked up): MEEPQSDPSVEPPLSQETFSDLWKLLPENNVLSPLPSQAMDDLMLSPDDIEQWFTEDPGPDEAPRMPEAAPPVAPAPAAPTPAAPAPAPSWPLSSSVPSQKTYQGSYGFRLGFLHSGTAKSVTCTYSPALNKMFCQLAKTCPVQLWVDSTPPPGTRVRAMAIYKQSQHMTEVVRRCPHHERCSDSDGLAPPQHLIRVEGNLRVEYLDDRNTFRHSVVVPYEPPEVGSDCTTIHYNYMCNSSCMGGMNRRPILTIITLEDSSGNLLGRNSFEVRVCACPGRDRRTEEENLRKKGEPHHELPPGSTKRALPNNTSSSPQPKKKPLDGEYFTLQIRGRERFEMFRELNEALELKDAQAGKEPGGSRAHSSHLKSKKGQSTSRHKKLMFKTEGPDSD

COP(=S)(OC)SCn1nnc2ccccc2c1=O
active: [8] 43.2 µM | [14] 73.9 µM
inactive: [1] | [2] | [3] | [4] | TIMP1, TIMP1 (gene 7076) | [5] | [6] | [7] | [9] | [10] | [11] | [12] | [13] | [14] | [15] | [16] | [17] | [18] | [19]

C=CCOC(=O)C(C)(C)OC(=O)c1cc(-n2c(=O)cc(C(F)(F)F)n(C)c2=O)ccc1Cl
active: [8] 23.1 µM
not listed: [12] | [14] | [15]
inactive: all other assays above

CCC(C)n1c(=O)[nH]c(C)c(Br)c1=O (centres undefined)
active: [1] 29 µM | [2] 24.9 µM | [6] 18.5 µM | [8] 5.95 µM | [10] 30.5 µM
not listed: [12] | [14] | [15] | [16] | [17] | [18]
inactive: all other assays above

CS(=O)(=O)c1ccc(C(=O)C2C(=O)CCCC2=O)c([N+](=O)[O-])c1
not listed: [3] | [12]
inactive: all other assays above

C=C(C)CN(CC)c1c([N+](=O)[O-])cc(C(F)(F)F)cc1[N+](=O)[O-]
active: [8] 50 µM
not listed: [14] | [17] | [19]
inactive: all other assays above

Cc1cnc(C2=NC(C)(C(C)C)C(=O)N2)c(C(=O)O)c1 (centres undefined)
not listed: [12] | [13] | [14] | [15] | [16] | [18]
inactive: all other assays above

CC(C)N1C(=O)N(c2ccccc2)CSC1=NC(C)(C)C
active: [2] 96.5 µM | [3] 79.4 µM | [7] 76.2 µM | [8] 88.8 µM | [9] 85.1 µM | [11] 84.1 µM | [13] 84.6 µM | [17] 71.3 µM | [19] 69 µM
inactive: [1] | [4] | TIMP1, TIMP1 (gene 7076) | [5] | [6] | [10] | [15] | [16] | [18]
